Bioassay records: PubChem BioAssay, National Center for Advancing Translational Sciences (NCATS)
L3MBTL1 inh: blocks human L3MBTL1; Q9Y468; AlphaScreen L3MBTL1–H3K9me1 peptide binding; Potency, µM (highest dose often 57.1 µM), most hits filed as inhibitors; 230,000 tested, 0.66% active; further: nearly all actives have a fitted effect of over 60% in size
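L3MBTL1 50 nM + b-AHA-H3(1-15)K9me1 75 nM, 30 min RT; compound added, 30 min RT; streptavidin donor/Ni-chelate acceptor beads 10 ug/mL each final, 30 min RT dark; AlphaScreen read.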
BAZ2B block: inhibitors of human BAZ2B bromodomain. AID 504333. 360,000 tested, 4.4% active. Potency, µM (top dose mostly 114 µM), most hits filed as inhibitors. AlphaScreen BAZ2B-H3K14Ac peptide displacement; further: nearly all actives have a fitted effect of over 60% in size
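AlphaScreen luminescence quantifies BAZ2B engagement of H3K14Ac peptide; the protein and biotinylated peptide are both at 50 nM final, buffer PBS pH 7.4 with 0.01% Tween-20, all steps at room temperature.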
HP1b chromo inh: inhibitors of HP1-beta chromodomain binding to methylated histone tails; P83916; AlphaScreen HP1-beta / biotin-H3K9me3 peptide binding; Potency, µM (highest dose often 114 µM), most hits filed as inhibitors; 390,000 tested, 0.56% active; AID 540317; further: nearly all actives have a fitted effect of over 70% in size
Target sequence (P83916 whole entry, looked up): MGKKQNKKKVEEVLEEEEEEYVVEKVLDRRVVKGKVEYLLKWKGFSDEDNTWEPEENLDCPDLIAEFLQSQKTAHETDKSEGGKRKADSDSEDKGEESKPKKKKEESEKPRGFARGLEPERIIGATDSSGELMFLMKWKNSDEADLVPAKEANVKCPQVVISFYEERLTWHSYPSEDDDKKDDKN
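HP1-beta protein (50 nM final) preincubated 30 min at room temperature with biotinylated H3(1-18)K9me3 peptide (50 nM) in PBS pH 7.4, 0.01% Tween-20, then compound added for 30 min. AlphaScreen streptavidin donor/nickel chelate acceptor beads (10 ug/mL final), 30 min dark, luminescence read.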
JMJD2A Tudor inh: inhibitors of human JMJD2A Tudor domain; O75164; AlphaScreen JMJD2A-Tudor / H3K4me3 peptide binding; Potency, µM (series often up to 114 µM), actives largely listed as inhibitors; 390,000 tested, 4.4% active; further: nearly all actives have a fitted effect of over 50% in size
Sfp inh: Sfp phosphopantetheinyl transferase inhibition; Potency, µM, actives largely listed as inhibitors; 310,000 tested, 3.5% active; Biochemical Sfp PPTase activity, qHTS; Q9F4F7; AID 1490;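 further: the enzyme is Sfp with the accession as filed and its product quenches rhodamine fluorescence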
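Reaction rates are the 30-min fluorescence difference (ex 525, em 598 nm) in wells containing 15 nM Sfp, 5 uM rhodamine-CoA and 12.5 uM BHQ-2-YbbR at pH 7.6 with 10 mM MgCl2.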
G9a inh: inhibitors of human histone lysine methyltransferase G9a | 350,000 tested, 8.8% active | Q96KQ7 | AID 504332 | Potency, µM (series often up to 102 µM), hits mostly inhibitors | G9a H3K9 monomethylation, AlphaScreen, 2 h; further: nearly all actives have a fitted effect of over 75% in size
Target sequence (Q96KQ7 913-1193 limits assumed): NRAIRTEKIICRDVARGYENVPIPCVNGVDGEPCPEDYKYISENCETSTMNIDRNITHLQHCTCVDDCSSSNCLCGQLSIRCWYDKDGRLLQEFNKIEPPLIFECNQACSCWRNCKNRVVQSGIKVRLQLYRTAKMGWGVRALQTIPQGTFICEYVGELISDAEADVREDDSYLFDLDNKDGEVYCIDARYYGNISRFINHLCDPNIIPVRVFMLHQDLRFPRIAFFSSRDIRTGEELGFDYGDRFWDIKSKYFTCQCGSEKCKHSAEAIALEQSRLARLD
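Quantitative HTS format: methyltransferase activity on a biotin-tagged H3K9 peptide is measured by AlphaScreen, using a rabbit anti-monomethyl-H3K9 antibody with streptavidin donor and anti-IgG acceptor beads. Final levels are 20 nM enzyme, 500 nM peptide, 20 uM SAM; 2 h RT.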
Numbers stand for hits; i = inactive; ? = inconclusive; nt = no result shown; ! = not active in a repeat; [ ] = remark or other dose. An excerpt weighted towards active compounds, which were near 12% of everything screened. The call rests on the fitted dose curve; in most records, active means well fitted curve in the direction sought with a large enough effect; inconclusive means small, poorly fitted or top-dose-only effect, or another doubt; inactive means no such curve, though single readings can be large; an effect the other way counts as inactive or inconclusive.

SMILES	L3MBTL1 inh	BAZ2B block	HP1b chromo inh	JMJD2A Tudor inh	Sfp inh	G9a inh
Cc1ccc(-c2ccc(/C=N/N=C3/NC(=O)C(CC(=O)O)S3)o2)c([N+](=O)[O-])c1 (configuration not stated)	nt	?	i	i	20µM	i[2.33 µM]
O=C(NCCNC(=O)c1ccccc1[N+](=O)[O-])c1ccccc1[N+](=O)[O-]	nt	nt	i	i	nt	nt
Cc1cnc(NC(=O)CN2C(=O)C3CC=CCC3C2=O)s1 (configuration not stated)	i	nt	i	56.2µM	i	i
CN(C)CCN1C(=O)c2ccccc2N(C)c2ccccc21	nt	nt	nt	nt	?	i
C[N+]1(CCn2ccc3ccccc32)CCCCC1	i	i	i	25µM	i	50µM
COc1cccc2sc(NNC(=O)C3=COCCO3)nc12	nt	i	i	i	i	13µM
Cc1nnc(N/N=C/c2ccco2)n1N	nt	i	i	25µM	i	i
CCCc1[nH]n(-c2ccc([N+](=O)[O-])cc2)c(=O)c1C=NCCN1CCNCC1	i	i	nt	nt	i	i
O=C(Nc1ccccc1)N1CCc2ccccc2C1	i	i	i	i[11.4 µM]	i	i
COc1ccc(CCNc2ncnc3onc(C)c23)c(OC)c1	nt	i	i	i	nt	i
C=C1CCC(C2CC(=O)OC2=O)C(=O)CCC2C1CC2(C)C (configuration not stated)	nt	nt	nt	nt	i	nt
CCc1cccc(C)c1NC(=S)NCc1ccccc1	i	i	i	i	i	i
Cc1cc(N2CCN(C)CC2)nc2ccc(NC(=S)N3CCCCCC3)cc12	nt	i	i	i	i	56µM
COC/C=C/C1=CC2=CC(=O)C(C)(OC(=O)c3cnc4ccccc4n3)C(=O)C2=CN1c1ccccc1 (configuration not stated)	nt	i	i	?	i	i
CCOC(=O)C1=C(C)OC(N)=C(C#N)C1c1cc(C)sc1C (configuration not stated)	i	i	i	i	i	nt
CCC1=NN2C(=N)/C(=C\c3cccn3-c3ccc(OC)cc3)C(=O)N=C2S1	i	31.6µM	i	79.4µM	i	?
O=C(CSc1nnc(-c2cccc(Cl)c2)o1)N1CCc2ccccc21	nt	i	i	i	nt	i
Cc1ccc(C(=O)NCCSc2c(C)[nH]c3ccccc23)cc1[N+](=O)[O-]	i	?	i	?	i	50µM
Cc1ccc(S(=O)(=O)N2CCCCC2)cc1NC(=O)CCc1nc2ccccc2c(=O)[nH]1	i	i	i	i	nt	3.2µM
CCCc1cc2c(=O)c(-c3nc4ccccc4s3)c(COCC(=O)O)oc2cc1O	nt	i	i	?	i	50µM
O=C(Cn1c(=O)n(Cc2ccc(C(=O)NCc3ccc4c(c3)OCO4)cc2)c(=O)c2ccccc21)Nc1ccc(F)cc1F	nt	i	i	?	nt	i
Cc1ccc(-n2c(-c3ccc(Cl)cc3)n[nH]c2=S)c(C)c1	i	i[0.457 µM]	i	?	i	5.62µM
Oc1c(CN2CCOCC2)cc(CN2CCOCC2)cc1CN1CCOCC1	nt	nt	i	i	nt	nt
COc1ccc(-c2nc3cnc(OCc4ccccc4)nc3n(CCC#N)c2=O)cc1	nt	nt	nt	nt	i	i[0.501 µM]
O=S(=O)(c1ccccc1)N1CCC2(CCCN(c3ncccn3)C2)CC1	nt	nt	nt	nt	i	i[12.7 µM]
SMILES	L3MBTL1 inh	BAZ2B block	HP1b chromo inh	JMJD2A Tudor inh	Sfp inh	G9a inh
O=C(C[n+]1ccccc1)c1ccc(NC(=O)c2ccccc2)cc1	i	i	i	?	i	16µM
COC(=O)c1ccc(-c2ccc(C(c3c(C)[nH][nH]c3=O)c3c(C)[nH][nH]c3=O)o2)cc1	nt	8.9µM	i	32µM	50µM	1.4µM
Cc1cccc(C(=O)N2CCC(=O)N(C(COCc3cccc(Cl)c3)Cc3ccccc3)CC2)c1 (configuration not stated)	i	i	i	i	i	79.4µM
COc1ccc(NS(=O)(=O)c2cc(-c3cnc(C4CC4)o3)ccc2C)cc1	nt	?	i	?	i	50µM
Cc1ccc(S(=O)(=O)N(C)/N=C/c2ccc(N(C)C)cc2)cc1	nt	25µM	40µM	22µM	i	18µM
CCOc1ccc2noc3c2c1C(=O)c1ccccc1-3	i	i	i	i	?	?
CC12CCC(C(=O)N(CCCCN3CCN(Cc4ccccc4)CC3)C1=O)C2(C)C (configuration not stated)	i	i	i	?	i	56.2µM
Cc1ccc(CN2C(=O)C(=O)c3cc(Br)cc(C)c32)cc1	nt	12.6µM	12.6µM	25.1µM	nt	11.2µM
COc1ccc(CC(=O)NCc2n[nH]c(=S)n2-c2cccc(Cl)c2)cc1	i	i	i	50µM	i	3.2µM
CC(=Nc1cccc(O)c1)c1sc2ccccc2c1O	i	39.8µM	i	i	i	?
O=[N+]([O-])c1ccc(Cl)cc1CN1CCCCCC1	i	?	?	20µM	i	22µM
O=[N+]([O-])c1ccc(NC(=S)NCc2ccncc2)cc1	nt	i	i	i	i	i
COc1ccccc1C(=O)N/C(=C\c1cn(S(=O)(=O)N(C)C)c2ccccc12)C(=O)NCCCn1ccnc1	nt	?	i	?	nt	i
O/N=C1\CCSc2ccc(F)cc21	i	i	i	i	i	nt
S=C(NCc1ccccc1)NCc1ccc(CNC(=S)NCc2ccccc2)cc1	i	i	i	i	i	i
CCOC(=O)c1[nH]c(C)c(CCC(=O)N2CCN(c3cc(Cl)ccc3C)CC2)c1C	nt	?	i	?	nt	i
O=C(N/N=C/c1cc(Br)ccc1O)c1ccncc1	31.6µM	20µM	i	28.2µM	i	i[12.7 µM]
CCOC(=O)c1c(NC(=O)CSc2nc3ccccc3o2)sc(C)c1C	i	i	i	i	45µM	i[2.33 µM]
Cc1ccc(C)c(N2CCN(c3ccc([N+](=O)[O-])cn3)CC2)c1	nt	i	i	i	i	i
Cc1ccc2oc(=O)c3cc(C(=O)NCCN4CCc5ccccc5C4)sc3c2c1	i	i	i	i	i	50µM
O=C(CN1CCC(NC(=O)C2CCCCC2)CC1)Nc1ccccc1	nt	nt	i	0.89µM	nt	nt
COc1ccc(C2(CNC(=O)/C=C\c3ccco3)CCCC2)cc1OC	i	i	i	i	18µM	13µM
CCN1CCOC(=O)C1CC(=O)Nc1ccc(Br)cc1 (configuration not stated)	nt	i	i	i	nt	2.51µM
COc1ccccc1C(=O)Nc1c(C(=O)Nc2cc(Cl)ccc2C)sc2nc(C)cc(C)c12	nt	i	i	i	nt	i
CCOC(=O)c1cccc(NC(=O)NCc2ccc3c(c2)CCN3C(=O)CC)c1	nt	i	i	i	nt	i
